Where “and” joins values, the source holds several entries; their conditions need not be identical. Identical values can stand only once. Inconclusive results are not listed. Calls of active or inactive are those of the source. Unless noted, calls follow the shape of the dose curve; as a rule, active = well fitted curve in the direction sought with a large enough effect; inconclusive = small, poorly fitted or top-dose-only effect, or another doubt; inactive = no such curve, though single readings can be large; an effect the other way counts as inactive or inconclusive.
Key:
[1] = Cell Viability - BJ (AID 421; calls by dose curve;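 also: potency is read from the fitted curve at half-maximal effect; cells exposed to compound for 40 hours at 37 °C before readout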); conditions: BJ fibroblast viability, qHTS
Outline: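 Cytotoxicity as drop in intracellular ATP (CellTiter-Glo, 20 min RT) after 40 hr compound exposure of BJ fibroblasts at 37 °C. Titrations scaled between DMSO and 100 uM tamoxifen, Hill-fitted for AC50.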

[2] = Cell Viability - Mesenchymal (AID 546); conditions: mesenchymal cells viability, qHTS; series mostly up to 91.7 µM;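 also: cells exposed to compound for 40 hours before reading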
Outline: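 Human kidney mesenchymal cells from normal renal glomeruli, 1000 cells/well, rested 5 hr at 37 °C, then treated 40 hr at 37 °C in complete medium. Cellular ATP read by CellTiter-Glo luminescence; AC50 from Hill-equation fits.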

[3] = Cellular Toxicity (caspase-3) HepG2 (AID 654); conditions: HepG2 caspase-3 activation, luminescence, 0% = DMSO only, 100% = tamoxifen; series mostly up to 92.2 µM;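 also: cells exposed to compound for 16 hours before reading; 0% = DMSO alone and 100% = caspase signal from 100 µM tamoxifen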
Outline: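 HepG2 cells (1500/well) were treated 16 h at 37 °C in complete medium, then caspase 3/7 activity was read by Caspase-Glo luminescence. Data were normalized to DMSO and 100 uM tamoxifen; AC50 came from Hill-equation fits of qHTS concentration-response.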

[4] = Cellular Toxicity (caspase-3) HUV-EC-C (AID 656); conditions: HUV-EC-C cells, caspase-3 activation (apoptosis), vehicle = 0, 100 µM tamoxifen = 100%; series mostly up to 92.2 µM
Outline: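 Luminescent caspase-3/7 activation (aminoluciferin substrate cleavage) in HUV-EC-C cells after 16 hr compound exposure, 37°C. Signal normalized to DMSO basal and 100 uM tamoxifen as 100%; AC50 from concentration-response fitted with the Hill equation.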

[5] = Cellular Toxicity (caspase-3) BJ (AID 658); conditions: BJ fibroblasts, luminescence, normalized: DMSO 0%, staurosporine 100%; series mostly up to 91.7 µM
Outline: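 BJ human foreskin fibroblasts, 1000 cells/well, treated 16 hours at 37 °C in complete medium; caspase 3/7 activity by Caspase-Glo luminescence after 1 hr at room temperature. Normalized to DMSO and 10 uM staurosporine; AC50 from Hill fits.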

[6] = Cellular Toxicity (caspase-3) MRC-5 (AID 659); conditions: MRC-5 cells, luminescence, normalized: DMSO 0%, 10 µM staurosporine 100%; series mostly up to 91.7 µM
Outline: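 MRC-5 human normal lung fibroblasts, 1500 cells/well, treated 16 h at 37 °C in complete medium. Caspase 3/7 measured by Caspase-Glo luminescence after 1 h at room temperature. Normalized to DMSO and 10 uM staurosporine; AC50 from Hill fit.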

[7] = Cellular Toxicity (caspase-3) SK-N-SH (AID 661); conditions: SK-N-SH caspase-3 activation, qHTS; series mostly up to 91.7 µM
Outline: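 Human SK-N-SH neuroblastoma cells, 1500/well, were exposed to compounds for 16 hours at 37 °C. Caspase-Glo 3/7 luminescence was normalized to DMSO (basal) and 10 uM staurosporine (100%), and AC50 came from a Hill fit.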

[8] = Cellular Toxicity (caspase-3) Hek293 (AID 664); conditions: HEK293 caspase-3 activation, DMSO = 0%, 100 µM tamoxifen = 100%; at 92.2 µM (top of the series);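 also: cells exposed to compound for 16 h at 37 °C before readout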
Outline: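 HEK293 cells in complete medium treated 16 h at 37 °C, then Caspase-Glo 3/7 luminescence read after 20 min at room temperature. Normalized to DMSO and 100 uM tamoxifen; AC50 from Hill fit of concentration-response.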

[9] = MultiTox-Fluor Cytotoxicity Assay - LYMP1-001 - Dead Cells (AID 946); conditions: LYMP1-001 lymphoblastoid cells, dead-cell protease fluorescence; series mostly up to 92.2 µM
Outline: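 Cytotoxicity as increased dead-cell protease fluorescence (bis-AAF-R110, 485/520 nm), read 60 min after MultiTox-Fluor reagent. Human lymphoblastoid line exposed 16 h; Hill-fitted AC50, with DMSO as 0% and 15 uM tetraoctylammonium bromide as 100%.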

[10] = Cell Viability - LYMP1-002 - Assay at 16 hr (AID 948); conditions: LYMP1-002 lymphoblastoid cell viability; series mostly up to 92.2 µM;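 also: 0% = DMSO alone and full effect = 92 µM tetraoctylammonium bromide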
Outline: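 LYMP1-002 human lymphoblastoid cells, 2500/well; 5 hr 37 C; cpd 16 hr 37 C; CellTiter-Glo 30 min RT; luminescence (ATP). Concentration-response, Hill-fit AC50. Pos ctrl tetraoctylammonium bromide.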

[11] = MultiTox-Fluor Cytotoxicity Assay - LYMP1-002 - Live Cells (AID 955); conditions: LYMP1-002 lymphoblastoid live-cell protease fluorescence viability; series mostly up to 46.1 µM; also: % is scaled to controls: 0 for no effect and ±100 for the full control effect
Outline: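 Human lymphoblastoid LYMP1-002 cells, 2500/well, treated 16 h at 37 C in complete medium. Live-cell protease activity via GF-AFC fluorescence (Ex/Em 405/510) after 60 min reagent incubation; AC50 from Hill fits.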

[12] = MultiTox-Fluor Cytotoxicity Assay - LYMP1-003 - Dead Cells (AID 961); conditions: LYMP1-003 lymphoblastoid cells, dead-cell protease fluorescence; series mostly up to 92.2 µM; also: nearly all actives have a fitted effect of over 70% in size
Outline: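 Dead-cell protease release, detected as bis-AAF-R110 fluorescence at 485/520 nm, was measured in LYMP1-003 cells after 16 h compound treatment at 37 C. AC50 values came from Hill-modeled qHTS curves normalized to DMSO (0%) and 15 uM tetraoctylammonium bromide (100%).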

[13] = MultiTox-Fluor Cytotoxicity Assay - LYMP1-003 - Live Cells (AID 962); conditions: LYMP1-003 lymphoblastoid cells, MultiTox-Fluor live-cell protease fluorescence; series mostly up to 92.2 µM;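 also: 0% = DMSO only and full loss = 92 µM tetraoctylammonium bromide; cytotoxic hits lower the live-cell protease signal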
Outline: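 LYMP1-003 lymphoblastoid cells, 2500/well in complete medium, treated 16 h at 37 C; live-cell protease cleavage of GF-AFC read by fluorescence (Ex/Em 405/510) after 60 min reagent; AC50 from Hill fits of concentration-response.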

[14] = Cell Viability - LYMP1-003 - Assay at 24 hr (AID 963); conditions: LYMP1-003 lymphoblastoid cell viability; series mostly up to 92.2 µM;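 also: plate controls were DMSO only for no effect and tetraoctylammonium bromide positive control for full effect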
Outline: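 Human lymphoblastoid LYMP1-003 cells, 2500/well, treated 24 h at 37 C in complete medium. Viability read as intracellular ATP by CellTiter-Glo luminescence after 30 min at room temperature; AC50 from Hill-equation fits of qHTS concentration-response.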

[15] = Cell Viability - LYMP2-003 (AID 965); conditions: LYMP2-003 lymphoblastoid cell viability; series mostly up to 92.2 µM;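 also: cells exposed to compounds for 24 h before reading; 0% = DMSO only and full effect = 92 µM tetraoctylammonium bromide; nearly all actives have a fitted effect of over 50% in size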
Outline: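 CellTiter-Glo luminescence (cellular ATP) after 24 h compound exposure at 37 C in complete medium; 2500 cells/well, 5 h settling beforehand. Concentration-response fitted to standard Hill equation for AC50. Tetraoctylammonium bromide served as positive control.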

[16] = Cell Viability - LYMP2-025 (AID 976); conditions: LYMP2-025 lymphoblastoid cell viability; series mostly up to 92.2 µM;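 also: plate controls were DMSO only for no effect and tetraoctylammonium bromide control for full effect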
Outline: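 Human lymphoblastoid LYMP2-025 cells, 2500/well, exposed 24 h at 37 C in complete medium in 1536-well qHTS. Viability as cellular ATP by CellTiter-Glo luminescence; AC50 from Hill fits of concentration-response data.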

[17] = Cell Viability - LYMP2-016 (AID 984); conditions: LYMP2-016 lymphoblastoid cell viability, qHTS; series mostly up to 92.2 µM; also: % is scaled to controls: 0 for no effect and ±100 for the full control effect; nearly all actives have a fitted effect of over 55% in size
Outline: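 qHTS, 1536-well: 2500 LYMP2-016 cells/well, 5 hr 37 C, compound added, 24 hr 37 C, CellTiter-Glo 30 min RT, luminescence. Tetraoctylammonium bromide positive control. AC50 via Hill fit.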

[18] = Cell Viability - LYMP2-026 (AID 989); conditions: LYMP2-026 lymphoblastoid cell viability, qHTS; series mostly up to 92.2 µM; also: % is scaled to controls: 0 for no effect and ±100 for the full control effect; nearly all actives have a fitted effect of over 50% in size
Outline: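 Human lymphoblastoid LYMP2-026 cells, 2500/well, exposed to compound 24 h at 37 C in complete medium. Viability as intracellular ATP by CellTiter-Glo luminescence; AC50 from Hill fits of qHTS concentration-response.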

[19] = qHTS Assay for Identification of Small Molecule Inducers of Hypoxia Response (AID 2120; active = well fitted curve in the direction sought with a large enough effect in the signal ratio, with a control signal flat, not every such curve was filed as active; the % refers to the signal ratio; also: 0% is about no effect); conditions: hypoxia response reporter cells, beta-lactamase ratio readout; series mostly up to 104 µM
Outline: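 HRE-bla ME-180 cells in Opti-MEM with 0.5% dialyzed FBS, pre-plated 4-5 h, then compound titration for 17 h at 37 degrees Celsius. CCF4 loaded 2.5 h at room temperature; 460/530 nm ratio gave %Activity and AC50 for induction.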

[20] = molecular target: Peroxisome proliferator-activated receptor alpha (Homo sapiens) (UniProt Q07869); assay: qHTS assay for small molecule agonists of the peroxisome proliferator-activated receptor alpha (PPARalpha) signaling pathway (AID 651778); conditions: PathHunter PPARalpha complementation, chemiluminescence, 6 h; hits give high values; also: % of control where 0% means no effect
Outline: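 Enzyme-fragment complementation assay in which ligand-bound PPARalpha translocates and forms an active enzyme that generates chemiluminescence. Cells were plated overnight, exposed to compound for 6 hr at 37 C, and then given detection reagent for 60 min at room temperature.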

Chain of Peroxisome proliferator-activated receptor alpha (Homo sapiens) (Q07869 whole entry, looked up, the tested form may be a part): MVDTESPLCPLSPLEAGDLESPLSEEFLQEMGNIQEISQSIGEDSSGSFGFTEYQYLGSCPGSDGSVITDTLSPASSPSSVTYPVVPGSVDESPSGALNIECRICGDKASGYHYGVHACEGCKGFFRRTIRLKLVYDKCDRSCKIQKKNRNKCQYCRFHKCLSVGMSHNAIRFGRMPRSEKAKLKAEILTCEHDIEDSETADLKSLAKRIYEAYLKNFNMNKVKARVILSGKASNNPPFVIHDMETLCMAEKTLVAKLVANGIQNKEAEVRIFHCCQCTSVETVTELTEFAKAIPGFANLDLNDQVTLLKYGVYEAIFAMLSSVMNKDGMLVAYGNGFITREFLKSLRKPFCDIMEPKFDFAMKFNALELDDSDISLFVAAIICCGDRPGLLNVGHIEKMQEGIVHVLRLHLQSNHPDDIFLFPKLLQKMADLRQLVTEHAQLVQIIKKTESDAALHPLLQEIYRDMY

ClCC(Br)CBr (stereo not given)
inactive: Potency [1] > 92 µM | Potency [2] | outcome [3] | outcome [4] | outcome [5] | outcome [6] | Potency [7] | caspase-3 activation [8] 0.439% | outcome [9] | outcome [10] | outcome [11] | Potency [12] | outcome [13] | outcome [14] | Potency [15] | Potency [16] | Potency [17] | Potency [18] | Potency [19] | max response [20] -1.61%

Cl/C=C/Cl
inactive: Potency [1] > 92 µM | Potency [2] | outcome [3] | outcome [4] | outcome [5] | outcome [6] | Potency [7] | caspase-3 activation [8] -0.612% | outcome [9] | outcome [10] | outcome [11] | Potency [12] | outcome [13] | outcome [14] | Potency [15] | Potency [16] | Potency [17] | Potency [18] | Potency [19] | max response [20] -4.81%

Nn1cnnc1
inactive: Potency [1] > 92 µM | Potency [2] | outcome [3] | outcome [4] | outcome [5] | outcome [6] | Potency [7] | caspase-3 activation [8] 0.966% | outcome [9] | outcome [10] | outcome [11] | Potency [12] | outcome [13] | outcome [14] | Potency [15] | Potency [16] | Potency [17] | Potency [18] | Potency [19] | max response [20] -0.452%

CC(=O)[O-].CC(=O)[O-].CC(=O)[O-].[Cr+3]
inactive: Potency [1] > 92 µM | Potency [2] | outcome [3] | outcome [4] | outcome [5] | outcome [6] | Potency [7] | caspase-3 activation [8] 1.42% | outcome [9] | outcome [10] | outcome [11] | Potency [12] | outcome [13] | outcome [14] | Potency [15] | Potency [16] | Potency [17] | Potency [18] | Potency [19] | max response [20] -3.23%

CC(Cl)(Cl)Cl
inactive: Potency [1] > 92 µM | Potency [2] | outcome [3] | outcome [4] | outcome [5] | outcome [6] | Potency [7] | caspase-3 activation [8] -1.64% | outcome [9] | outcome [10] | outcome [11] | Potency [12] | outcome [13] | outcome [14] | Potency [15] | Potency [16] | Potency [17] | Potency [18] | Potency [19] | max response [20] -3.93% and -1.58%

O=C(O)c1cccc(Cl)c1
inactive: Potency [1] > 92 µM | Potency [2] | outcome [3] | outcome [4] | outcome [5] | outcome [6] | Potency [7] | caspase-3 activation [8] -0.358% | outcome [9] | outcome [10] | outcome [11] | Potency [12] | outcome [13] | outcome [14] | Potency [15] | Potency [16] | Potency [17] | Potency [18] | Potency [19] | max response [20] -1.81%

ClCCCCl
inactive: Potency [1] > 92 µM | Potency [2] | outcome [3] | outcome [4] | outcome [5] | outcome [6] | Potency [7] | caspase-3 activation [8] -1.63% | outcome [9] | outcome [10] | outcome [11] | Potency [12] | outcome [13] | outcome [14] | Potency [15] | Potency [16] | Potency [17] | Potency [18] | Potency [19] | max response [20] -2.57%

Reference: PubChem BioAssay (NCATS)
